# GLP1R inv ag: qHTS of GLP-1 Receptor Inverse Agonists (Inhibition Mode). Glucagon-like peptide 1 receptor (Homo sapiens), P43220. 410,000 compounds, 1.6% hits. Potency, µM (highest dose often 38.3 µM), inactives show top-dose activity change, negative = inhibition, actives largely listed as inhibitors. AID 624417, 2012. HEK293 GLP-1R CRE-luciferase, luminescence, 24 h; GLP-1R form is constitutively active; note: potency is the fitted concentration of half-maximal effect; % is set by controls: 0 for no effect and ±100 for the full control effect; nearly all actives have a fitted effect of over 55% in size
# Target sequence (P43220 whole entry, looked up): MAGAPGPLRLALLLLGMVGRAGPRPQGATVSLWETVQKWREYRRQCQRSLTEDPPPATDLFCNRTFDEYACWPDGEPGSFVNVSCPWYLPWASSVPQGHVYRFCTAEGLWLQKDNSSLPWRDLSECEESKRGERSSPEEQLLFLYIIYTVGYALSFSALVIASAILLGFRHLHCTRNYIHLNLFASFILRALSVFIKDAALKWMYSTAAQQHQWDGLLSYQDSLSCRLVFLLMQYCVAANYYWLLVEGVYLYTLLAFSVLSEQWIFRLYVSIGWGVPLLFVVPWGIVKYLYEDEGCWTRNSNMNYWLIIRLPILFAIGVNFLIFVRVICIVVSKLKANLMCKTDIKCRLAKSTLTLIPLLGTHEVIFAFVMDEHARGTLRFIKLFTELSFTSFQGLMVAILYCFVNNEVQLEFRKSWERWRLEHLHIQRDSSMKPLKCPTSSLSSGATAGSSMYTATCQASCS
#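 Stable HEK293 clone (constitutively active GLP-1R + cAMP-response luciferase); 200 cells/uL plated, 12 h pre-culture, compound 24 hr, 37 deg C/5% CO2; detection reagent 12 min RT; luminescence.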
# GLP1R cytotox: qHTS of GLP-1 Receptor Inverse Agonists: Cytotox Screen; HEK293 cAMP-luciferase reporter cells, luminescence, 24 h; Potency, µM (doses to about 38.3 µM), for inactives: at the highest dose activity change, negative = inhibition, usual class: inhibitors; 410,000 compounds, 0.13% hits; AID 624418, 2012;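 note: loss of luciferase light is scored as toxicity; potency is the fitted concentration of half-maximal effect; % is set by controls: 0 for no effect and ±100 for the full control effect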
#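 Here, cytotoxicity is scored as loss of luminescence. The MLSMR collection was tested on cells seeded in medium containing 10% Nu serum, with a 24 hr compound exposure preceded by 12 hours of culture.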
# GLP1R ag: qHTS of GLP-1 Receptor Agonists; Glucagon-like peptide 1 receptor (Homo sapiens), P43220; HEK293 GLP-1R CRE-luciferase, luminescence, 4-6 h; cells express a hypersensitive GLP-1R form; Potency, µM (series often up to 45.6 µM), without a hit: at the highest dose activation, most hits filed as activators; 380,000 compounds, 0.007% hits; AID 624172, 2012; note: potency is the fitted concentration of half-maximal effect; % of control where 0% means no effect
# TRPML1 agonist: qHTS for Agonists of the Human Mucolipin Transient Receptor Potential 1 (TRPML1) | Mucolipin-1 (Homo sapiens), Q9GZU1 | TRPML1-expressing cells, Ca2+ dye fluorescence, FDSS | 410,000 compounds, 0.12% hits | activation, % (concentration not given with the values); in the data active = activation above about 50%; inconclusive = mostly about 30% to 49%; note: 0% is about no effect
#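 Tetracycline-induced TRPML1-DL cells are seeded and incubated overnight before loading with a no-wash Ca2+ dye and quencher. Agonist activity is taken from the 110 s fluorescence read following compound pin-transfer on an FDSS, before EC80 54-4 challenge.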
# TRPML1 inh: qHTS for Inhibitors of the Human Mucolipin Transient Receptor Potential 1 (TRPML1) | Mucolipin-1 (Homo sapiens), Q9GZU1 | activity change, negative = inhibition, % (no concentration beside the values) | TRPML1-inducible cells, Ca2+ dye fluorescence, FDSS; stronger effect = lower value; inhibition of EC80 agonist-evoked calcium signal | 390,000 compounds, 0.02% hits; in the data active = activity change below about -50%; inconclusive = between about -30% and that limit;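 note: stimulus is agonist 54-4 at its EC80 concentration; % is set by controls: 0 for no effect and ±100 for the full control effect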
#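 Tet-induced TRPML1-DL cells loaded with Ca8 no-wash calcium dye were read kinetically on FDSS. Compound addition was followed by EC80 agonist 54-4 (4 uM final); inhibition was read over 110 s.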
# Active calls of the source: *; i = inactive; ? = inconclusive; · = not tested or not shown. Only some compounds are listed: those with a hit (about 1.8% of all), similar ones and a draw of the others. Unless noted, calls come from the whole dose curve; as a rule, active = well fitted curve in the direction sought with a large enough effect; inconclusive = small, poorly fitted or top-dose-only effect, or another doubt; inactive = no such curve, though single readings can be large; an effect the other way counts as inactive or inconclusive.
SMILES,GLP1R inv ag,GLP1R cytotox,GLP1R ag,TRPML1 agonist,TRPML1 inh
O=C(c1ccccc1)c1ccccc1C(=O)c1ccccc1,8.9µM*,46%,18%,3,-11
O=C(NCCc1cccs1)C(c1ccccc1)c1ccccc1,?,-22%,5%,·,·
CCC(O)c1nc2ccccc2n1Cc1cc(C)ccc1C (configuration not stated),?,-5%,·,1,3
C=C(C)COc1ccc(-c2[nH]ncc2-c2ccc(OC)cc2)c(O)c1,11µM*,-15%,1%,2,-6
Cc1cc(C(=O)NNc2cc(Cl)ccc2Cl)no1,?,4%,-6%,-1,3
CN(CC(=O)NCC(=O)Nc1ccc(F)cc1)CC(=O)Nc1ccc(Cl)c(C(F)(F)F)c1,?,-17%,-37%,1,-1
CCn1cc(C(=O)NCCCN2CCCC(C)C2)c(=O)c2cc(S(=O)(=O)N3CCc4ccccc4C3)ccc21 (configuration not stated),10µM*,-26%,11%,0,-7
CN(C)CCCN(C(=O)c1ccco1)c1nc2ccc(Br)cc2s1,3.2µM*,?,8%,0,14
CCCOc1ccc(C2C(=O)N(C3CCCCCC3)CC(=O)N2Cc2ccc(OC)cc2)cc1OC (configuration not stated),11%,7%,·,0,37
CC(C)n1ncc2c(C(=O)Nc3cccc(C#N)c3)cc(C3CC3)nc21,8.9µM*,22%,-1%,2,-24
Cc1nc([N+](=O)[O-])c(Br)n1Cc1ccc(Cl)c(Cl)c1,10µM*,10µM*,1%,0,-5
Cc1ccc2c(c1)[C@H]1[C@H](CO2)[C@H](c2ccccc2)[C@]2(C)C(=O)Nc3ccc(Cl)cc3C(=O)N12,6.3µM*,1%,-2%,0,0
Cc1ccc(CN2CCN(C(=O)c3cccc4ccccc34)CC2)cc1,4µM*,-2%,12%,0,-11
O=C(c1ccco1)N1CCN(CCOCCOc2cccc3ccccc23)CC1,0%,-5%,3%,0,-9
Cc1ccc2nccnc2c1,·,·,·,0,·
COc1ccc(C2Nc3ccccc3C(=O)N2Cc2ccco2)cc1OC (configuration not stated),·,·,·,0,·
CC(C)(C)c1ccc(OCCCCCCN2CCNCC2)cc1,4µM*,?,6%,1,-13
FC(F)(F)c1nc(N2CCCC2)ncc1-c1nnnn1-c1ccc(Cl)cc1,7.1µM*,-26%,-1%,1,2
CC1C/C(=C/c2ccncc2)C(=O)/C(=C/c2ccncc2)C1 (configuration not stated),?,?,-9%,0,45
Clc1cccc2c1Sc1ccccc1CC2N1CCNCC1 (configuration not stated),?,?,11%,0,6
CCN(CC)c1ccc2cc(-c3nc(-c4ccc(OC)cc4)cs3)c(=O)oc2c1,-4%,i,-17%,118*,-26
COc1cc(NC(=O)c2nnn(CC(=O)Nc3cc(C)ccc3C)c2N)cc(OC)c1,1%,-1%,·,0,6
COc1ccc(-c2cn3cccnc3n2)cc1NC(=O)COc1ccccc1,-9%,-23%,·,3,-3
CCn1nc(C)c2c(-c3ccccc3)cc(=O)n(C(C)C(=O)NCc3ccccc3OC)c21 (configuration not stated),?,1%,·,2,-2
Brc1ccc2c(ccc[n+]2CCc2ccccc2)c1,·,·,·,0,·
CNc1ccccc1C(C)(C)c1cc(-c2cccc(Br)c2)no1,2.8µM*,-2%,18%,2,-1

# Assay outcomes from PubChem BioAssay.
